Here are results for 35 compounds from ChEMBL document CHEMBL3433997, “St. Jude Leishmania screening dataset” (2016).

Common to all, as to type: functional
Assay [1] has as its target Solute carrier family 2, facilitated glucose transporter member 1 (Homo sapiens) (UniProt P11166). The assay can be described thus: ST_JUDE_LEISH: Cytotoxicity at 2uM final concentration against transgenic Leishmania Mexicana promastigotes LmGLUT1 that are glucose transport deficient and complemented with the human glucose transporter GLUT1. Activity is measured by DNA content using SYBR green in vitro.

Assay [2] addresses Hexose transporter 1 (Plasmodium falciparum) (UniProt O97467). The experiment in a line: ST_JUDE_LEISH: Cytotoxicity at 2uM final concentration against transgenic Leishmania Mexicana promastigotes LmPfHT that are glucose transport deficient and complemented with the Plasmodium falciparum hexose transporter. Activity is measured by DNA content using SYBR green in vitro.
Assay [3] addresses Glucose transporter (Leishmania mexicana) (UniProt O61059). The assay can be described thus: ST_JUDE_LEISH: Cytotoxicity at 2uM final concentration against transgenic Leishmania Mexicana promastigotes LmGT2 that are glucose transport deficient and complemented with the L. Mexicana glucose transporter 2. Activity is measured by DNA content using SYBR green in vitro.

SMILES strings stand for the structures.

Sequence of Solute carrier family 2, facilitated glucose transporter member 1 (Homo sapiens) (P11166 whole entry): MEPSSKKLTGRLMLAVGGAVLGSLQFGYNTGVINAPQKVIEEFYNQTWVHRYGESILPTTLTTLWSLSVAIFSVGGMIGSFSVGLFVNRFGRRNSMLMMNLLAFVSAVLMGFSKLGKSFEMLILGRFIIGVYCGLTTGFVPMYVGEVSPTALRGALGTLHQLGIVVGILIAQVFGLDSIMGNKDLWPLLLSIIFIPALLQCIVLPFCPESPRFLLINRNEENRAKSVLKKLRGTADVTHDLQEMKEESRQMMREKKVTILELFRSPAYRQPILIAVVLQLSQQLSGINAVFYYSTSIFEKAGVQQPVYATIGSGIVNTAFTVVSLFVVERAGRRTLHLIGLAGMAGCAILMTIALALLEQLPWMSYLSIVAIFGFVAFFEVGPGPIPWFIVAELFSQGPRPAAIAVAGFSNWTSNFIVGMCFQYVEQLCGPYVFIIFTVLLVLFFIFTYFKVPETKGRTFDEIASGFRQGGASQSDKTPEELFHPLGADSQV

The term inhibition denotes the relative decrease from the control value, in per cent. With `c1ccc(CCNc2ccnc(Nc3ccc4cn[nH]c4c3)n2)cc1`, the values for the inhibition in assay [1], in assay [2] and in assay [3] were 17.8%, 14.8% and 10%, respectively.
Turning to `CC(=O)N(C)c1ccc(C(=O)Nc2cccc(-c3cccc(-c4nc5cc(C(F)(F)F)ccc5[nH]4)c3)c2)cc1`, the results for the inhibition in assay [1], in assay [2] and in assay [3] were 8.18%, 7.82% and 5.77%, respectively.
For `COc1ccc2nccc([C@@H](O)CN3CCC(NC(=O)C(c4cccs4)N4CCN(c5ccc(F)cc5)CC4)CC3)c2c1` (stereo not given in full), the values for the inhibition in assay [1], in assay [2] and in assay [3] were 5%, 3.71% and 4.65%, respectively.
For `N=C(N)c1cccc(OCCCOc2cccc(NC(=O)Nc3ccc([N+](=O)[O-])cc3)c2)c1`, the inhibition in assay [1] came out at 4.46%; in assay [2] it was 3.16%; in assay [3], 2.32%.
Consider `OC(CNCc1ccco1)Cn1c2ccc(Br)cc2c2cc(Br)ccc21` (stereo not given), for which the figures for the inhibition in assay [1], in assay [2] and in assay [3] were 5.15%, 3.41% and 2.56%, respectively.
As for `O=C(c1cc2c(s1)-c1cccc(Cl)c1SC2)N1CCN(c2ccncc2)CC1`, the inhibition in assay [1] is 4.7%; in assay [2] it was 3.88%; in assay [3] it was 4.35%.
Taken in the same sequence, the figures for `COc1ccccc1C1CC(c2ccccc2)=NN1C(=O)c1ccccc1` (stereo not given) were -3.13%, -0.25% and -0.28%.
Taken in the same sequence, the figures for `O=C(Nc1cc(Cl)ccc1Cl)N[C@H]1CCN(CCCCCNC(=O)C2CC2c2ccc(Cl)c(Cl)c2)C1` (stereo not given in full) were 1.43%, 1.2% and 4.46%.
The matching figures for `FC(F)(F)c1cccc(Nc2nc3nonc3nc2NC2C3CC4CC(C3)CC2C4)c1` (stereo not given): 3.05%, 1.79% and 0.47%.
For the compound `CCN1CCC(N(Cc2ccc(-c3ccc(C(F)(F)F)cc3)cc2)C(=O)Cn2c(SCc3ccc(F)cc3)nc(=O)c3c2CCC3)CC1`, the inhibition in assay [1] was -0.04%; in assay [2], -0.63%; in assay [3], -2.05%.
Taken in the same sequence, the figures for `Cc1[nH]c(C)c(-c2ccc(-c3ccc(OC(F)(F)F)cc3)cc2)c(=O)c1Br` were 2.4%, 4.25% and 3.37%.
Taken in the same sequence, the figures for `CC(C)C[C@H](NC(=O)[C@H](Cc1ccccc1)N(C[C@H](Cc1ccccc1)NC(=O)OC(C)(C)C)C(=O)C(F)(F)F)C(=O)NC1CCN(Cc2ccccc2)CC1` were 5.24%, 5.7% and 4.2%.
The matching figures for `Cc1ccc(CNC(=O)c2cc3c(=O)n4cccc(C)c4nc3n(CCN3CCOCC3)c2=N)cc1`: -0.35%, 1% and 1.48%.
On to `Cn1cncc1-c1ccc2c(-c3ccsc3)cnc(N)c2c1`, for which the inhibition in assay [1] was determined as 5.58%; in assay [2], 6.85%; in assay [3], 6.81%.
For the compound `CC(=O)Nc1nc(C(=O)Nc2cccc(-c3cccc(-c4nc5cc(F)ccc5[nH]4)c3)c2)cs1`, the inhibition came out at 2.3% in assay [1], 3.28% in assay [2] and 2.66% in assay [3].
The matching figures for `Cc1cccc(CN2CCCN(Cc3ccc(C(=O)Nc4ccc(C)c(F)c4)cc3)CC2)c1`: 1.23%, 4.06% and 2.11%.
Turning to `O=C(Nc1ccc(Cn2ncc(N3CCCNCC3)c(Cl)c2=O)cc1)Nc1cc(C(F)(F)F)cc(C(F)(F)F)c1`, the inhibition was 2.99% in assay [1], 1% in assay [2] and 1.99% in assay [3].
As for `CO/C(=C\C=C\c1cc2cc(Cl)c(Cl)cc2[nH]1)C(=O)NCCCN1CCN(c2cccc(Cl)c2)CC1`, the inhibition in assay [1] was -1.14%; in assay [2], -0.72%; in assay [3], -1.82%.
Consider `Cc1cccc(C)c1N1CCN(C2CCC(NC(=O)/C=C/c3ccccc3)CC2)CC1` (stereo not given), for which the figures for the inhibition in assay [1], in assay [2] and in assay [3] were 1.7%, 1.21% and 1.49%, respectively.
The matching figures for `O=C(/C=C/c1ccc(Cl)c(Cl)c1)NCCCCCN1CCCN(C(=O)Nc2cccc(Cl)c2)CC1`: 0.54%, 0.75% and 3.37%.
Turning to `CCN(CC)Cc1cc(NC(=O)c2ccccc2O)ccc1Oc1ccc(Cl)cc1`, the inhibition in assay [1] came to 2.02%; in assay [2], 0.32%; in assay [3], 1.46%.
Taken in the same sequence, the figures for `Cc1[nH]c(C)c(-c2ccc(-c3cccc(Cl)c3)nc2)c(=O)c1Br` were 0%, 1.07% and 0.63%.
Taken in the same sequence, the figures for `CN(Cc1cnc2nc(N)nc(N)c2n1)c1ccc(C(=O)N[C@H](CCC(=O)OC(C)(C)C)C(=O)N[C@@H](CCC(=O)OC(C)(C)C)C(=O)OC(C)(C)C)cc1` were 2.25%, 1.59% and 3.05%.
The matching figures for `COc1ccc2sc(CNCCCNc3cc(=O)c4ccccc4[nH]3)c(Cl)c2c1`: 3.04%, 3.59% and 4.49%.
Take `Cc1cccc2nc(-c3ccc(-c4ccc(C(=O)NCCN5CCCC5)cc4)s3)[nH]c12`: the inhibition in assay [1] was 1.13%; in assay [2] it was 0.54%; in assay [3] it was -0.1%.
Taken in the same sequence, the figures for `COc1ccc2nccc([C@@H](O)CN3CCC(NC(=O)c4ccc(-c5ccc(C#N)cc5)cc4)CC3)c2c1` were 1.89%, 1.64% and 3.25%.
Take `CCN(CC)CCCNc1ncc2c(-c3ccc(NC(=O)Nc4cc(C(F)(F)F)ccc4F)cc3)nn(C)c2n1`: the inhibition in assay [1] was 4.51%; in assay [2], 4.18%; in assay [3] it was 4.62%.
With `COc1ccc(-c2cccc(NC(=O)c3cccc(Cl)c3)c2)cc1CNC(C)C`, the figures for the inhibition in assay [1], in assay [2] and in assay [3] were 1.6%, -0.57% and 1.24%, respectively.
Turning to `CCNC(=O)N[C@@H]1CN[C@@H](C#Cc2cc3c(Nc4ccc(OCc5cccc(F)c5)c(Cl)c4)ncnc3s2)C1`, the values for the inhibition in assay [1], in assay [2] and in assay [3] were -0.84%, -1.15% and -0.46%, respectively.
The matching figures for `COc1ccccc1NC(=O)Nc1ccc(-c2ccc(-c3nc4cc(C(F)(F)F)ccc4[nH]3)cc2)cc1`: 9.03%, 4.25% and 2.26%.
In the case of `Cc1ccc(NC(=O)c2ccc(CN3CCCN(Cc4cccc(C#N)c4)CC3)cc2)cc1F`, the values for the inhibition in assay [1], in assay [2] and in assay [3] were 4.02%, 2.41% and 2.02%, respectively.
Taken in the same sequence, the figures for `CCN(CCCN1CCCCC1)c1cc(C)nc(Nc2ccc(Cl)cc2)n1` were 1.87%, 2.6% and 1.8%.
The matching figures for `Cc1c(Cl)ccc2sc(N3CCN(C(=O)c4ccc([N+](=O)[O-])o4)CC3)nc12`: 71.9%, 57.6% and 30%.
On to `O=C(c1ccc([N+](=O)[O-])o1)N1CCN(c2nc3c(F)cc(F)cc3s2)CC1`, for which the values for the inhibition in assay [1], in assay [2] and in assay [3] were 21%, 6.03% and 7.31%, respectively.
Taken in the same sequence, the figures for `CN1CCC(NCc2ccc(-c3ccc(S(=O)(=O)NCc4ccccc4)c(F)c3)cc2)CC1` were 12.7%, 13.2% and 7.68%.
